Source: PubChem BioAssay AID1009 (NMMLSC, 2008)
The campaign covered roughly 190,000 compounds. About 200 (0.11%) were called active. Cut-off read from the data, not from the text of the source: active = inhibition above about 40%. Many of the other results were omitted from the sample, so actives are more common in it than they were.

Molecular target: Induced myeloid leukemia cell differentiation protein Mcl-1 (Homo sapiens) (UniProt Q07820)
Experiment: Mcl-1/Bim interaction disruptors – biochemical, bead-based flow cytometry, multiplex, primary screen (AID 1009);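 note: 0% = no compound tracer wells and 100% = peptide blocker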
Settings: Bim peptide-Mcl-1 binding, at 10 µM, hits give high values

Induced myeloid leukemia cell differentiation protein Mcl-1 (Homo sapiens), sequence (Q07820 whole entry, looked up): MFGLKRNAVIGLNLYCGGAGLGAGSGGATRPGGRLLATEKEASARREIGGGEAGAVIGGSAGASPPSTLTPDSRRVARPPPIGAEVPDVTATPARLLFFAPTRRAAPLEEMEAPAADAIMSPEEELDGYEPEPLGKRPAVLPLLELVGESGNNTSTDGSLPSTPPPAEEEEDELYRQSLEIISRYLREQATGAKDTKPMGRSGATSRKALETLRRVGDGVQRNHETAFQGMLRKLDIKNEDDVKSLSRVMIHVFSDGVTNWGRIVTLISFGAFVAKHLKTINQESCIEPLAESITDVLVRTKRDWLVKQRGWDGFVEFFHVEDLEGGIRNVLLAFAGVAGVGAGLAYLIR

Compound | inhibition
Cc1ccc(S(=O)(=O)N(C)C)cc1NC(=O)COC(=O)C1COc2ccccc2O1 (configuration not stated) | 3% (inactive)
COc1ccc2oc(=O)c(C(=O)N3CCCC3)cc2c1 | 3% (inactive)
O=C(/C=C/c1ccccc1)Oc1coc(CSc2ncccn2)cc1=O | 0% (inactive)
O=C1CS(=O)CN1c1ccc(Oc2ccccc2)cc1 (configuration not stated) | 0% (inactive)
CC1(C)CN(c2ccc(-c3ccnc4ncnn34)cc2)C1=O | -1% (inactive)
COc1cc(NC(=S)N2CCCC(C)C2)c(OC)cc1Cl (configuration not stated) | -5% (inactive)
CC(=O)Nc1ccc(S(=O)(=O)N(C)c2ccc(OCC(=O)OCC(=O)N3CCCCC3)cc2)cc1 | -2% (inactive)
COc1ccccc1NC(=O)C[n+]1ccccc1 | 0% (inactive)
N#C/C(=C\c1ccc(-c2cccc([N+](=O)[O-])c2)o1)C(=O)NCCN1CCOCC1 | 0% (inactive)
Cc1cccc(C(=O)OCC(=O)NCC(C)C)c1O | 4% (inactive)
C=C(C)C1CC=C(C)/C(=N\NC(=O)CNc2ccccc2OC)C1 (configuration not stated) | 0% (inactive)
COCC1CCCN(Cc2cn[nH]c2-c2cc3ccccc3o2)C1 (configuration not stated) | -3% (inactive)
Cc1ccc(S(=O)(=O)N(C)CC(=O)OCC(=O)N2CC(=O)Nc3ccccc32)cc1 | 1% (inactive)
Cc1cc(C)nc(Nc2ncn[nH]2)n1 | 1% (inactive)
CSc1ccc(CN2C(=O)NC3(CCCCCC3)C2=O)cc1 | 3% (inactive)
Cc1[nH]c2ccccc2c1SCC(=O)Nc1nccs1 | -1% (inactive)
COCCNC(=O)NC(=O)COC(=O)C1(c2ccc(Cl)cc2)CC1 | 0% (inactive)
Cc1c(Cc2ccccc2)c(=O)oc2cc(OCC(N)=O)ccc12 | 0% (inactive)
COc1ccc(CC2(CO)CCN(Cc3cnn(C)c3)CC2)cc1 | 8% (inactive)
CCCCC1S/C(=N/N=C/c2cccs2)NC1=O (configuration not stated) | -1% (inactive)
CC1CCCC(NC(=O)c2cccc(N3CCCC3=O)c2)C1C (configuration not stated) | 1% (inactive)
Cc1ccc(OCC(=O)OC(C)CN(C)Cc2ccccc2)cc1 (configuration not stated) | 0% (inactive)
CCOC(=O)Cc1ncccc1C(=O)Nc1ccc(OC(F)(F)F)cc1 | -7% (inactive)
COc1ccc(CC(NC(C)=O)C(=O)NC2CCN(C(=O)C3CC3)CC2)cc1OC (configuration not stated) | 1% (inactive)
COc1ccc(-n2c(C)cc(C(=O)COC(=O)c3cc(OC)c(OC)cc3NC(=O)c3cccs3)c2C)cc1 | -5% (inactive)

Compound | inhibition
Cc1ccc2c(c1)C1CN(C)CCC1N2C(=S)Nc1ccc(OC(F)F)cc1 (configuration not stated) | -1% (inactive)
O=C(O)c1ccc2c3c(cccc13)C(=O)N(OS(=O)(=O)c1ccccc1)C2=O | 1% (inactive)
CCCCn1nc(C(=O)OCC(=O)Nc2sccc2C(N)=O)c2ccccc2c1=O | -1% (inactive)
O=C(NC(=S)NC1CCSC1=O)c1ccccc1F (configuration not stated) | 0% (inactive)
Cc1ccc(C(=O)O)cc1NC(=O)c1ccc(Cn2nc(C)c(Cl)c2C)o1 | 1% (inactive)
CC(C)N(C)C(=O)CCc1nnc(CCc2c[nH]c3ccccc23)o1 | -3% (inactive)
COc1ccc(/C=N/OCC(=O)N(Cc2ccccc2)c2ccccc2C(=O)O)cc1 | -1% (inactive)
CCOC(=O)N1CCC(c2cc(=O)n(-c3ccccc3)[nH]2)CC1 | 42% (active)
Cc1ccc(S(=O)(=O)NCCC(c2ccccc2)c2ccccc2)cc1C(=O)O | 1% (inactive)
CC/C(=N\NC(=S)NC(C)C)c1ccc(OC(F)F)cc1 | -2% (inactive)
COc1ccc(Cl)cc1NC(=O)COC(=O)C(CC(C)C)N1C(=O)C2CC=CCC2C1=O (configuration not stated) | -1% (inactive)
COc1cccc(NC(=O)COC(=O)CCOc2ccccc2OC)c1 | 0% (inactive)
CCO[C@H]1OC(C(=O)N2CCCCCCC2)=C[C@@H](c2ccc(C(F)(F)F)cc2)[C@@H]1CCCO | -4% (inactive)
Cc1cc(C)c(C(N)=O)c(Cl)n1 | 0% (inactive)
O=C(/C=C/c1cnc2ccccc2n1)NC1CCCCCC1 | -22% (inactive)
CCCNC(=O)NC(=O)COC(=O)CC(NC(N)=O)c1ccc(Cl)cc1 (configuration not stated) | -8% (inactive)
O=C(Nc1ccc2oc(-c3ccccc3F)nc2c1)c1ccco1 | -3% (inactive)
O=C(CC1SC(=Nc2ccccc2)N(Cc2ccccn2)C1=O)Nc1cccc(Cl)c1 (configuration not stated) | 2% (inactive)
O=c1[nH]c(CN2CCOCC2)nc2scc(-c3ccccc3)c12 | 0% (inactive)
CC1(C)CC(=O)C(CC(=O)N2CCC(Cc3ccccc3)CC2)C(=O)C1 | 1% (inactive)
COc1cccc(CNC(=O)c2n[nH]c3ccccc23)c1 | 0% (inactive)
Cc1ccc(S(=O)(=O)NC(=O)COc2ccccc2C)cc1 | 51% (active)
Cc1ccc(OCC(=O)NNC(=S)NCc2ccccc2)cc1 | 0% (inactive)
COc1ccc(C(=O)N2CCC(C(=O)Nc3ccc(C)cc3)CC2)cc1 | -3% (inactive)
O=C(NCc1ccc(F)cc1)C(c1ccccc1)N(C(=O)c1csnn1)C1CC1 (configuration not stated) | -1% (inactive)

Compound | inhibition
CCCN=C1NC(=O)C(CC(=O)NCCc2ccc(OC)c(OC)c2)S1 (configuration not stated) | -11% (inactive)
COc1cc(C(O)c2nc3ccccc3n2C)cc(OC)c1OC (configuration not stated) | 0% (inactive)
COC(=O)C1=C(C)N(C(C)c2ccccc2)C(=O)/C1=C\c1ccco1 (configuration not stated) | -2% (inactive)
CCOC(=O)/C(C#N)=C/c1ccc(N2CCCCC2)cc1 | 0% (inactive)
COCCn1c(=NC(=O)c2ccccc2[N+](=O)[O-])sc2cc(S(C)(=O)=O)ccc21 | -2% (inactive)
CCc1c(SCCC(=O)O)nc2ccccc2c1C | -1% (inactive)
O=C(NCCCN1CCOCC1)c1ccccc1NS(=O)(=O)c1ccc(F)cc1 | 3% (inactive)
O=[N+]([O-])c1ccc(F)cc1Oc1nc(-c2cccnc2)nc2ccccc12 | 4% (inactive)
CCCc1nc2c([nH]1)C(c1cccnc1)C(C#N)=C(N)O2 (configuration not stated) | -3% (inactive)
CCc1nn(CCCN2CCN(c3cccc(Cl)c3)CC2)c(=O)n1CCOc1ccccc1 | 0% (inactive)
Cc1ccccc1NC(=O)Cn1c(=O)n(CC2CCCO2)c(=O)c2ccccc21 (configuration not stated) | -1% (inactive)
O=C(CCN1C(=O)/C(=C/c2cccs2)SC1=S)NNC(=O)c1cccc(O)c1 | 0% (inactive)
CC1(C)CC(=O)C(C2c3ccccc3S(=O)(=O)c3ccccc32)C(=O)C1 | -1% (inactive)
O=C(/C=C/c1ccc(Cl)cc1)N1CCN(c2ccccc2[N+](=O)[O-])CC1 | -1% (inactive)
COCCNC(=O)COc1ccccc1C | 2% (inactive)
CCOC(=O)CN1CCC(c2ccccc2)CC1 | 2% (inactive)
CCCOc1ccc(Cn2ccnc2)cc1[N+](=O)[O-] | -1% (inactive)
CCOC(=O)c1cc2c(nc1NC(=S)Nc1ccccc1)CC(C)(CC)OC2 (configuration not stated) | -5% (inactive)
CC(=O)NC(NC(=S)Nc1c(C)n(C)n(-c2ccccc2)c1=O)C(Cl)(Cl)Cl (configuration not stated) | 0% (inactive)
CCN(CC)C(=O)C(=O)c1cn(CC(=O)NCc2ccc3c(c2)OCO3)c2ccccc12 | 0% (inactive)
COc1ccc(-c2ccc(CNCCCN3CCOCC3)o2)cc1Cl | 2% (inactive)
CCN(CC)c1ccc(C(=O)N/N=C(\C)c2cccc(OC)c2)cc1 | 1% (inactive)
Fc1ccccc1CNC(=S)Nc1ccc(Cl)cc1 | -14% (inactive)
O=C(Nc1ccc(F)cc1)C1CCN(C(=O)c2ccc([N+](=O)[O-])cc2)CC1 | 0% (inactive)
Cc1cc(OCCN2CCCC2)cc(C(C)C)c1 | -3% (inactive)

Compound | inhibition
CCCn1c(C(O)c2ccc(OCC)cc2)nc2ccccc21 (configuration not stated) | 0% (inactive)
CCOc1cc(CNCc2ccccn2)ccc1OCC(=O)NC(C)(C)C | -5% (inactive)
CN1CCN(CCNC(=O)Nc2ccc([N+](=O)[O-])cc2)CC1 | -3% (inactive)
CC(NC(=O)CC1SC(N)=NC1=O)c1ccccc1 (configuration not stated) | -7% (inactive)
O=C(COC(=O)CCCSc1nc2ccccc2[nH]1)Nc1ccc(Oc2ccccc2)cc1 | 2% (inactive)
Cc1ccc(-c2ccc(/C=C(\C#N)C(N)=S)o2)c([N+](=O)[O-])c1 | 0% (inactive)
COCCCNC(=S)N1CCCC(c2nc3cc(C)c(C)cc3[nH]2)C1 (configuration not stated) | 6% (inactive)
COc1cccc(NC(=S)C(C#N)=C2N(C)c3ccccc3N2C)c1 | -1% (inactive)
Cc1nc2cc(NCc3cccs3)ccc2n1C | -1% (inactive)
COc1cc(NC(=O)COC(=O)c2cnc(C)cn2)c(C)cc1[N+](=O)[O-] | 0% (inactive)
N#Cc1ccc(-c2nc3cc(C#N)c(C#N)cc3nc2-c2ccccc2)cc1C#N | 1% (inactive)
Cc1ccc(NN=Nc2nc3c([nH]2)c(=O)n(C)c(=O)n3C)cc1 | -7% (inactive)
COc1ccccc1CNS(=O)(=O)c1ccc(C)cc1 | -2% (inactive)
Cc1nc2ccccc2c(C)c1C(=O)c1ccc(F)cc1 | 0% (inactive)
COc1ccc(NC(=S)Nc2ccc(S(N)(=O)=O)cc2)c(C)c1 | -2% (inactive)
CC(C)(C)NC(=O)c1ccc(Cn2cc(C(F)(F)F)ccc2=O)cc1 | -1% (inactive)
C#CCOCCOCCOCCNc1nc(N2CCN(C(=O)[C@H](CCC(=O)O)n3cc(C(N)CO)nn3)CC2)nc(N2CCN(C(=O)[C@H](Cc3ccc(O)cc3)n3cc(C(N)[C@H](C)CC)nn3)CC2)n1 (some centres not stated) | 0% (inactive)
Cc1n[nH]c(=O)nc1N/N=C/c1cccs1 | -1% (inactive)
O=C(O)Cc1ccc(NCc2ccccc2Cl)cc1 | -2% (inactive)
Cc1cc(=O)oc2c1c(C)nn2-c1ccc(Cl)cc1 | 2% (inactive)
CCN(CC)S(=O)(=O)c1ccc(N2CCOCC2)c(NC(=O)C2COc3ccccc3O2)c1 (configuration not stated) | 2% (inactive)
Cc1ccc(S(=O)(=O)NCC(=O)OCC(=O)N2CCc3ccccc32)cc1 | -6% (inactive)
